Measurements reported in PubChem BioAssay (NCI).
Compounds without any hit were thinned out: in the full panel of roughly 83,000, 20% have a hit.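 Negative percent growth values reflect cell death: -40 means 40% of the cells present at the start died, and -100 means all died.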 A number with no mark means an inactive call. Activity calls are given as the source filed them. Rule for the calls: active = growth percent below 10; inactive = the rest.

test system: MDA-MB-468 breast; experiment: NCI-60 one-dose screen, 48 h (100 = growth as untreated, 0 = no growth, -100 = all killed); conditions: 10 µM unless noted

SMILES	growth
O=C(Nc1ccccc1)Nc1ccc(C(=O)/C=C/c2ccc(N3CCCC3)cc2)cc1	17.3%
Cc1nn(-c2ccc([N+](=O)[O-])cc2)c2ncnc(NCCc3ccccc3)c12	111%
COc1ccc(-c2nc3c(N)c(CO)c(C)nc3o2)cc1	67.5%
C[C@]12C[C@H]1CC[C@]1(C)[C@@H]2CC[C@@]23C[C@H](CC[C@H]21)[C@@](O)(CO)C3	82.3%
COc1cc(/C=C2\CN(C)C/C(=C\c3cc(CN4CCOCC4)c(O)c(OC)c3)C2=O)cc(CN2CCOCC2)c1O	38.8%
NC(=Nc1ccc(N)cc1)C(N)=Nc1ccc(N)cc1	94.3%
O=C(NNc1nc2cc(F)ccc2n2c(CN3CC4(COC4)C3)ccc12)c1cnccn1	-16.1% (active)
COC(=O)/C=C/c1cc(OC(C)=O)c2c(c1)C(C(=O)OC)C(c1ccc(OC(C)=O)c(OC(C)=O)c1)O2 (stereo not given)	35.8%
O=C(Nc1ccsc1C(=O)NC1CCCCC1)c1ccc(F)cc1	101%
O=C(Oc1ccc[nH]c1=O)c1cc([N+](=O)[O-])cc([N+](=O)[O-])c1	119%
COc1ccc2nc3cc(Cl)ccc3c(N3CCN(c4nccc(NCc5ccccc5)n4)CC3)c2c1	15%
O=C(Nc1cccc(-c2nc(-c3ccc(NC(=O)c4cccs4)cc3Cl)no2)c1)Nc1ccc(NC(=O)C2CC2)c(C(F)(F)F)c1	-84.6% (active)
O=C(/C=C/c1ccco1)Nc1ncc(Cc2cc(Cl)ccc2Cl)s1	14.6%
COc1cc(/C=C/C(=O)c2cc(OC)c(OC)c(OC)c2)ccc1Oc1nc(NCCO)nc(N2CCOCC2)n1	-20.8% (active)
O=C1CSC(c2ccccc2Cl)N1c1nnc(Cn2cnnc2)o1 (stereo not given)	27.2%
O=C(CCl)Nc1ccccc1SCc1cc(Cl)cc2c1OCOC2	51.6%
CCCCNc1ccc(C#N)c(OCCN(CC)CC)c1	90.1%
CCCCCCN(C)Cc1ccc(OCCOc2ccc(CN(C)CCCCCC)cc2)cc1	-59.9% (active)
COc1cc(/C=C/C(=O)N2CCN(C(=O)/C=C/c3ccccc3)CC2)cc(OC)c1OC	107%
COc1ccc2c(c1)NC(=O)CN2c1nc(NC2CC2)nc2ccccc12	8.4% (active)

SMILES	growth
O=S(=O)(NCCCNc1cc(-c2c(-c3cccc(O)c3)nc3sccn23)ccn1)c1cccc2ccccc12	38.3%
CC(C)CCC[C@@H](C)[C@H]1CCC2C3=CCn4c(=O)ccc(=O)n4C3CC[C@@]21C (stereo not given in full)	-49% (active)
COc1ccc(/C=C/C(=O)c2c(C)nc3ccccc3c2/C=C/c2ccccc2)cc1O	40.1%
CCOc1cc(C2C(Cl)C(=O)N2n2cnnc2)ccc1O (stereo not given)	111%
O=C(Nn1c2c(sc1=NC1CC1)C(=O)c1ccccc1C2=O)c1cc2ccc1CCc1ccc(cc1)CC2	32.4%
Nc1ccccc1-c1ccc([N+](=O)[O-])cc1	67.5%
CN1CCN(C(=O)OCc2nc3c(N4CCOCC4)nc(Cl)nc3n2C)CC1	-69.4% (active)
COc1ccc(S(=O)(=O)N2CCCCCC2)cc1NC(=O)c1[nH]c(C)c2c1CCCCC2=O	4% (active)
C[C@]12O[C@H]1[C@H](O)c1c(cc(O)c3c1C(=O)c1cccc(O)c1-3)C2=O	83.3%
CC(C)(C)C1CCC(=NO)CC1 (stereo not given)	94%
CCN(CCO)CCNc1ccc(C)c2sc3cc(OC)ccc3c(=O)c12	87.7%
C[C@@H]1CN(c2ccc3ncc(C#Cc4cncc(C(=O)Nc5ccc(CN6CCN(C)CC6)c(C(F)(F)F)c5)c4)n3n2)C[C@H](C)O1	-76.7% (active)
Cc1cc(Cl)nc(N(CCCNc2ccnc3cc(Cl)ccc23)Cc2cccs2)n1	-30.1% (active)
Fc1ccccc1Nc1n[nH]c(=S)s1	106%
FC(F)(F)c1[nH]ncc1-c1nc2c(N3CCCCC3)cc3[nH]ncc3c2c2c1CCCC2	-25.6% (active)
C=C(C)[C@@H]1C[C@@H]2Cc3ccc(Cl)c(C)c3N1O2	96.3%
Nc1nnc(-c2ccc3ccccc3c2O)o1	96.5%
C/C(=C\c1csc(C)n1)[C@@H]1C[C@@H]2O[C@]2(C)CCC[C@H](C)[C@H](O)[C@@H](C)C(=O)C(C)(C)[C@@H](O)CC(=O)N1	22.4%
CCc1[nH]nc(-c2ccc(OC)cc2)c1-c1ccccc1OCCN(CC)CC	87.8%
COc1ccc(C2C3=C(COC3=O)N(CCO)c3cc(OC)c(OC)cc32)cc1 (stereo not given)	110%
